The source of these data is PubChem BioAssay (NCI).

Among the test systems are RPMI-8226 leukemia; OVCAR-8 ovarian; OVCAR-5 ovarian; OVCAR-4 ovarian; SK-OV-3 ovarian; IGROV1 ovarian; NCI/ADR-RES ovarian; T-47D breast; BT-549 breast; MDA-MB-435 melanoma; SW-620 colon; HCT-116 colon; HCC-2998 colon; KM12 colon; OVCAR-3 ovarian; HS 578T breast; MCF7 breast.
What all share (experiment): NCI-60 one-dose screen, 48 h (100 = growth as untreated, 0 = no growth, -100 = all killed)
Common to all, as to details: 10 µM unless noted

The panel holds about 83,000 compounds, 20% with a hit somewhere; the sample as a whole holds those more often.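 Percent growth is the endpoint: 0 to 100 indicates growth inhibition (40 means 60% inhibition), 0 means no net growth, and negative values indicate cell death.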 Values without a mark were called inactive. Activity calls are given as the source filed them. Rule for the calls: active = growth percent below 10; inactive = the rest.

With `COc1ccc2nccc(/C=C/c3ccnc4ccc(OC)cc34)c2c1`, the growth in the assay with RPMI-8226 leukemia is -5.34% (active); in the assay with OVCAR-8 ovarian, 68.9%; with OVCAR-5 ovarian, 117%; with OVCAR-4 ovarian it was 104%; in the assay on SK-OV-3 ovarian, 115%; with IGROV1 ovarian, 102%. The growth in the assay with NCI/ADR-RES ovarian was 101%; in the assay with T-47D breast it was 98.4%; in the assay with BT-549 breast it was 189%; with MDA-MB-435 melanoma it was 111%; in the assay with SW-620 colon it was 104%; in the assay on HCT-116 colon it was 102%. Also, the figures for the growth with HCC-2998 colon and with KM12 colon were 96.5% and 99.5%, respectively.
With `CC1=NN(c2ccccc2Cl)C(=O)/C1=C\c1cn(S(=O)(=O)c2ccc(C)cc2)c2ccccc12`, the growth was 113% with RPMI-8226 leukemia; 108% with OVCAR-8 ovarian; 88.1% in the assay with OVCAR-5 ovarian; 103% in the assay with OVCAR-4 ovarian; 105% in the assay with SK-OV-3 ovarian; 110% in the assay with OVCAR-3 ovarian. Besides, the growth in the assay on HS 578T breast was 116%; with NCI/ADR-RES ovarian, 85.1%; in the assay on T-47D breast, 91.5%; in the assay with BT-549 breast it was 112%; in the assay with MDA-MB-435 melanoma, 105%; with SW-620 colon, 98.4%. Also, the growth with MCF7 breast is 113%; in the assay on HCT-116 colon, 88.2%; with HCC-2998 colon, 88.5%; in the assay on KM12 colon it was 109%.
As to `CCOC(=O)c1c(C)nc(C)c(C(=O)OCC)c1-c1cccnc1`, the growth in the assay with RPMI-8226 leukemia is 104%; in the assay with OVCAR-8 ovarian, 112%; in the assay with OVCAR-5 ovarian, 97.8%; in the assay on OVCAR-4 ovarian, 97.8%; with SK-OV-3 ovarian, 99.2%; in the assay with OVCAR-3 ovarian, 115%. Further, the growth in the assay with HS 578T breast is 122%; with NCI/ADR-RES ovarian, 103%; in the assay on T-47D breast, 92%; in the assay on BT-549 breast, 106%; with MDA-MB-435 melanoma, 111%; in the assay on SW-620 colon, 112%. Also, the growth is 109% with MCF7 breast, 90% with HCT-116 colon, 104% with HCC-2998 colon and 110% in the assay on KM12 colon.
Regarding `COc1cc2c(c(OC)c1OC)CCc1cnoc1-2`, the growth with RPMI-8226 leukemia was 98.1%; in the assay with OVCAR-8 ovarian it was 102%; in the assay with OVCAR-5 ovarian, 91.9%; in the assay with OVCAR-4 ovarian, 95%; in the assay on SK-OV-3 ovarian it was 109%; in the assay on OVCAR-3 ovarian it was 116%. In addition, the growth in the assay on HS 578T breast was 106%; with NCI/ADR-RES ovarian, 94.3%; in the assay with T-47D breast it was 97.7%; with BT-549 breast it was 101%; with MDA-MB-435 melanoma, 103%; in the assay on SW-620 colon it was 114%. Further, the growth is 104% in the assay on MCF7 breast, 176% in the assay with HCT-116 colon, 90.1% in the assay with HCC-2998 colon and 106% with KM12 colon.
As for `NC(=O)c1ncn([C@@H]2O[C@H](CO)[C@@H](O)[C@H]2O)n1`, the growth with RPMI-8226 leukemia was 87.2%; in the assay on OVCAR-8 ovarian it was 72.7%; with OVCAR-5 ovarian, 102%; with OVCAR-4 ovarian, 92.2%; in the assay with SK-OV-3 ovarian, 96.8%; with IGROV1 ovarian, 98.9%. Further, the growth was 103% in the assay with OVCAR-3 ovarian; 88% in the assay with NCI/ADR-RES ovarian; 89% in the assay with T-47D breast; 105% in the assay with BT-549 breast; 101% in the assay on MDA-MB-435 melanoma; 71.5% in the assay on SW-620 colon. Further, the growth is 89.6% in the assay with HCT-116 colon, 87.6% with HCC-2998 colon and 100% with KM12 colon.
As to `COC(=O)CC1=C(C)/C(=C/c2[nH]c(-c3ccc[nH]3)cc2OC)N=C1C`, the growth with RPMI-8226 leukemia is -55.3% (active); in the assay on OVCAR-8 ovarian it was 6.58% (active); with OVCAR-5 ovarian, 18.7%; with OVCAR-4 ovarian, 10.5%; in the assay with IGROV1 ovarian it was 11.3%; with OVCAR-3 ovarian, -17.7% (active). The growth with HS 578T breast was -14.9% (active); in the assay on NCI/ADR-RES ovarian, 5.14% (active); in the assay on T-47D breast, 0.172% (active); with BT-549 breast, 22.3%; in the assay on MDA-MB-435 melanoma, -4.71% (active); in the assay on SW-620 colon, 4.66% (active). Besides, the growth with MCF7 breast is -3.82% (active); in the assay on HCT-116 colon, -33.6% (active); in the assay on HCC-2998 colon, 11.3%.
In the case of `Clc1cc(Cl)c(OCC#CI)cc1Cl`, the growth in the assay on RPMI-8226 leukemia is 15.2%; with OVCAR-8 ovarian, 72.1%; in the assay with OVCAR-5 ovarian it was 101%; in the assay on OVCAR-4 ovarian, 80%; with IGROV1 ovarian, 45.3%; in the assay with OVCAR-3 ovarian, -61.5% (active). The growth in the assay on HS 578T breast was 103%; in the assay with NCI/ADR-RES ovarian, 83.6%; with T-47D breast it was 1.86% (active); in the assay with BT-549 breast, 135%; in the assay on MDA-MB-435 melanoma it was 55.5%; in the assay on SW-620 colon it was -65.9% (active). Also, the growth with MCF7 breast is 9.27% (active); in the assay with HCT-116 colon, -71.6% (active); in the assay on HCC-2998 colon, 109%; with KM12 colon, 82.1%.
Turning to `C[C@]12CC[C@@H]3c4ccc(O)c([N+](=O)[O-])c4CC[C@H]3[C@@H]1CC[C@@H]2NS(=O)(=O)c1ccc(C(F)(F)F)cc1`, the growth with RPMI-8226 leukemia was 15.6%; in the assay on OVCAR-8 ovarian, 26.9%; with OVCAR-5 ovarian, 80.8%; with OVCAR-4 ovarian, 31%; in the assay on SK-OV-3 ovarian, 74.2%; in the assay with OVCAR-3 ovarian, 23.2%. Further, the growth with HS 578T breast was 52.7%; in the assay with NCI/ADR-RES ovarian, 27.7%; with T-47D breast, 18.6%; in the assay with BT-549 breast it was 30.9%; with MDA-MB-435 melanoma, 17.3%; with SW-620 colon, 34.2%. Further, the growth in the assay on HCT-116 colon was 15.5%; with HCC-2998 colon it was 53.8%; in the assay with KM12 colon, 19.9%.
Turning to `CCC(CCC(C)C1CCC2C3CC=C4CC(O)CCC4(C)C3CCC12C)C(C)C` (configuration not stated) (tested in a mixture with another compound), the growth is 81.4% with RPMI-8226 leukemia; 89.9% in the assay on OVCAR-8 ovarian; 103% in the assay with OVCAR-5 ovarian; 93.7% with OVCAR-4 ovarian; 127% in the assay with SK-OV-3 ovarian; 103% with OVCAR-3 ovarian. The growth in the assay on HS 578T breast is 87.3%; with NCI/ADR-RES ovarian it was 59.6%; with T-47D breast it was 95.3%; with MDA-MB-435 melanoma, 85%; with SW-620 colon, 104%; with MCF7 breast, 95.8%. Further, the results for the growth in the assay with HCT-116 colon, with HCC-2998 colon and in the assay on KM12 colon were 79%, -53.1% (active) and 91.4%, respectively.
Regarding `Nc1nc2ncc(CCNc3ccc(C(=O)NC(CCC(=O)O)C(=O)O)cc3)nc2c(=O)[nH]1` (configuration not stated), the growth with RPMI-8226 leukemia was 112%; with OVCAR-8 ovarian, 108%; in the assay on OVCAR-5 ovarian, 90.1%; in the assay on OVCAR-4 ovarian, 104%; in the assay with SK-OV-3 ovarian it was 110%; in the assay on HS 578T breast, 101%. For the same molecule, the growth with NCI/ADR-RES ovarian is -2.15% (active); in the assay on T-47D breast, 115%; with BT-549 breast, 114%; in the assay on MDA-MB-435 melanoma, 112%; in the assay with SW-620 colon, 103%; in the assay with MCF7 breast, 112%. Further, the growth is 107% in the assay on HCT-116 colon and 110% with KM12 colon.
